Publication PMC7862700, “An all-to-all approach to the identification of sequence-specific readers for epigenetic DNA modifications on cytosine”

How the values were obtained:
Assay in all cases: DAPPL (digital affinity profiling via proximity ligation, sequencing); 10 mM Tris-HCl pH 7.5, 50 mM NaCl, 1 mM DTT, 4% glycerol, room temperature, 30 min; GST-TFs on glutathione beads, 16-mer random dsDNA library, 0.1% formaldehyde crosslink after washing; high values mean tight binding
Settings in all cases: protein: recombinant; tags: N-terminal GST; dsDNA, one strand shown
ERF = target: T1, ERF (Homo sapiens, UniProt P50548 1-548)
T1 sequence: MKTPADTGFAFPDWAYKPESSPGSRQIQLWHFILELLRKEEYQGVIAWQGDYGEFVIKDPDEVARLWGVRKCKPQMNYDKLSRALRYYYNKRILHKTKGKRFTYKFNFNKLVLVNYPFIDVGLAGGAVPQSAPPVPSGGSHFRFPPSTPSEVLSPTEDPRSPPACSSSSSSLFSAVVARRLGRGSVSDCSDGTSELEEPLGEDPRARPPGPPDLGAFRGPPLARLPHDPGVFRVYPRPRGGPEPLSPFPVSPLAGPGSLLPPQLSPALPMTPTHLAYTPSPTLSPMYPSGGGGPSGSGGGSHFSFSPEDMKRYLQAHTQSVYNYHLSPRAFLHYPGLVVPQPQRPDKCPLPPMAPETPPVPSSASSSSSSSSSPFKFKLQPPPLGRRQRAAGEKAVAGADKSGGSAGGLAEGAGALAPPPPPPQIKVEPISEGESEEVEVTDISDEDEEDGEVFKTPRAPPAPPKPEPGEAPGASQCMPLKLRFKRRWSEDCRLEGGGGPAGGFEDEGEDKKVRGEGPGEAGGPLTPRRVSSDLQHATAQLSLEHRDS
Method in brief: (§1)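 Binding signal is given per hexamer as its read frequency for a factor divided by its frequency in the tag-only sample. GST-fused human transcription factors were expressed in yeast, captured on glutathione beads, barcoded with DNA and pooled with that sample, then incubated with 200 nmole of a 16-mer random double-stranded DNA library in Tris/NaCl/DTT/glycerol buffer for 30 min at room temperature. The pools were then washed, crosslinked, proximity-ligated, amplified by PCR and sequenced on an Illumina NextSeq500.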

ETV3L = target: T2, ETV3L (Homo sapiens, UniProt Q6ZN32 1-361)
T2 sequence: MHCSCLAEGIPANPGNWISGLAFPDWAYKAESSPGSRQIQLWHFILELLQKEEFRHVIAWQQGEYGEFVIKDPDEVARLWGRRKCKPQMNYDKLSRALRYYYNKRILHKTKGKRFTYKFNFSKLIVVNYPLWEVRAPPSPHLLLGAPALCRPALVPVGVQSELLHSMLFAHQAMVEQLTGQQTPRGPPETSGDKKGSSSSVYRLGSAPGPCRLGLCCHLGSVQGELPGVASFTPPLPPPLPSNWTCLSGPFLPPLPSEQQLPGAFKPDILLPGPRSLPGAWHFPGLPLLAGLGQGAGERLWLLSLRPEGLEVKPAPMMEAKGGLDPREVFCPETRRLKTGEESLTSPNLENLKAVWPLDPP
Method in brief: as §1

ETS2 = target: T3, ETS2 (Homo sapiens, UniProt P15036 1-469)
T3 sequence: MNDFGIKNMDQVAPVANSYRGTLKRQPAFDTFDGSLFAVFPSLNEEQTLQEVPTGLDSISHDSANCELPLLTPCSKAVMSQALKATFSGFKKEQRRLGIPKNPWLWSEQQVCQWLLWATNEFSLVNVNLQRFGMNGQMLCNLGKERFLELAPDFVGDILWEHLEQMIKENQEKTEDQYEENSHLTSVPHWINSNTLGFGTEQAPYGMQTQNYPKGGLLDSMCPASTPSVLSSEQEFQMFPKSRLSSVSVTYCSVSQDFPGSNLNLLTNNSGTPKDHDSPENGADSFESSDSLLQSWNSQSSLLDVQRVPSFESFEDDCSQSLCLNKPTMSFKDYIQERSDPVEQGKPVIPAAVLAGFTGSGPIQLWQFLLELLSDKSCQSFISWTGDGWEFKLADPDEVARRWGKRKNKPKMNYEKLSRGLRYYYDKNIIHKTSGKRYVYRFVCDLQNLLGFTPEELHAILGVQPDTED
Method in brief: as §1

SPDEF = target: T4, SPDEF (Homo sapiens, UniProt O95238 1-335)
T4 sequence: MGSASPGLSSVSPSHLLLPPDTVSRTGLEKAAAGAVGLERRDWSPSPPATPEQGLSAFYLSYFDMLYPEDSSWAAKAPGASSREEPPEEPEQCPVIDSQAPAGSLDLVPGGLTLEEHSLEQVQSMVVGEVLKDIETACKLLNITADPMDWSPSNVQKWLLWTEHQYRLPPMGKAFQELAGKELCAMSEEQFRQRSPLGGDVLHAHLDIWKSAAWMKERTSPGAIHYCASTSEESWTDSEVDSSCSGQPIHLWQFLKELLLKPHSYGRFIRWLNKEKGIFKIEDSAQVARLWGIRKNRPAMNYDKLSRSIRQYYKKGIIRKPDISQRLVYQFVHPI
Method in brief: as §1

ETV7 = target: T5, ETV7 (Homo sapiens, UniProt Q9Y603 1-341)
T5 sequence: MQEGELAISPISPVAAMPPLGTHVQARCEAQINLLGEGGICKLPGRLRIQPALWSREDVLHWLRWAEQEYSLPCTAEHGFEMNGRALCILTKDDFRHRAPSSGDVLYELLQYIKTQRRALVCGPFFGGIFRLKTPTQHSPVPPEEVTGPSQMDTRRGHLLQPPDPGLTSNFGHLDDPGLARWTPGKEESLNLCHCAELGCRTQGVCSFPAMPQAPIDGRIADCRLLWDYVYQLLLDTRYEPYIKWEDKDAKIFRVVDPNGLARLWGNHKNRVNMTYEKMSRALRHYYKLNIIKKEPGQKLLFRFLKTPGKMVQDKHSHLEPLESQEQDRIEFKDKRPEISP
Method in brief: as §1

ELF5 = target: T6, ELF5 (Homo sapiens, UniProt Q9UKW6-2 1-255)
T6 sequence: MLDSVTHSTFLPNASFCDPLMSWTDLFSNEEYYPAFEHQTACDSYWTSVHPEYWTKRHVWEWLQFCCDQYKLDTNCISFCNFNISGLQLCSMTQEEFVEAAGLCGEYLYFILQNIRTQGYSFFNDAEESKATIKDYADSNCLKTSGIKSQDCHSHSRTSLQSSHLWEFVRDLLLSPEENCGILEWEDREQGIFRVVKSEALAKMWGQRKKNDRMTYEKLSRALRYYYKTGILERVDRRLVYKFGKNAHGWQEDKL
Method in brief: as §1

ETV3 = target: T7, ETV3 (Homo sapiens, UniProt P41162-2 1-143)
T7 sequence: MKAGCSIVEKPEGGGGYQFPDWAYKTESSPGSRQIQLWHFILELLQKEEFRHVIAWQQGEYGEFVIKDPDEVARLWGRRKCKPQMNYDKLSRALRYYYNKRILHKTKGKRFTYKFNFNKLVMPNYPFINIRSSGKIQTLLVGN
Method in brief: as §1

ETV6 = ETV6 (Homo sapiens, UniProt P41212 1-452)
ETV6, sequence (P41212 whole entry): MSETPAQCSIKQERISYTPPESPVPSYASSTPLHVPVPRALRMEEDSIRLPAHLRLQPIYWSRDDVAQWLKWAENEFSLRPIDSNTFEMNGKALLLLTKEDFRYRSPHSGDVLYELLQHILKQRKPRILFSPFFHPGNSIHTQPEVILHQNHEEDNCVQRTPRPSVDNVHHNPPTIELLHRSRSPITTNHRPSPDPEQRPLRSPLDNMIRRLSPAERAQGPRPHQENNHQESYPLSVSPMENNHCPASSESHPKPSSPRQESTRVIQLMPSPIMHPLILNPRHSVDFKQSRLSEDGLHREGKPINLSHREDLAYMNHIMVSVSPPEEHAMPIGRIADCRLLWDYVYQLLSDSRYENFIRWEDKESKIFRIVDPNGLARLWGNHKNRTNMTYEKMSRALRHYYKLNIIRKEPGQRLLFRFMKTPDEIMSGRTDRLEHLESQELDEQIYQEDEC
Method in brief: as §1

Sequence	binding signal (ERF)	binding signal (ETV3L)	binding signal (ETS2)	binding signal (SPDEF)	binding signal (ETV7)	binding signal (ELF5)	binding signal (ETV3)	binding signal (ETV6)
GTATTT	1.47 fold enrichment (6-mer frequency, TF over GST control)	1.62 fold enrichment (6-mer frequency, TF over GST control)	1.7 fold enrichment (6-mer frequency, TF over GST control)	1.64 fold enrichment (6-mer frequency, TF over GST control)	1.73 fold enrichment (6-mer frequency, TF over GST control)	1.62 fold enrichment (6-mer frequency, TF over GST control)	1.53 fold enrichment (6-mer frequency, TF over GST control)	1.79 fold enrichment (6-mer frequency, TF over GST control)
CCCTAC	1.37 fold enrichment (6-mer frequency, TF over GST control)	1.53 fold enrichment (6-mer frequency, TF over GST control)	1.42 fold enrichment (6-mer frequency, TF over GST control)	1.43 fold enrichment (6-mer frequency, TF over GST control)	1.37 fold enrichment (6-mer frequency, TF over GST control)	1.61 fold enrichment (6-mer frequency, TF over GST control)	1.41 fold enrichment (6-mer frequency, TF over GST control)	1.6 fold enrichment (6-mer frequency, TF over GST control)
ACTTTG	1.25 fold enrichment (6-mer frequency, TF over GST control)	1.2 fold enrichment (6-mer frequency, TF over GST control)	1.18 fold enrichment (6-mer frequency, TF over GST control)	1.14 fold enrichment (6-mer frequency, TF over GST control)	1.11 fold enrichment (6-mer frequency, TF over GST control)	1.25 fold enrichment (6-mer frequency, TF over GST control)	1.42 fold enrichment (6-mer frequency, TF over GST control)	1.18 fold enrichment (6-mer frequency, TF over GST control)
AGGTCT	1.26 fold enrichment (6-mer frequency, TF over GST control)	1.14 fold enrichment (6-mer frequency, TF over GST control)	1.2 fold enrichment (6-mer frequency, TF over GST control)	1.1 fold enrichment (6-mer frequency, TF over GST control)	1.2 fold enrichment (6-mer frequency, TF over GST control)	1.16 fold enrichment (6-mer frequency, TF over GST control)	1.11 fold enrichment (6-mer frequency, TF over GST control)	1.07 fold enrichment (6-mer frequency, TF over GST control)
TCCGGT	3.43 fold enrichment (6-mer frequency, TF over GST control)	3.57 fold enrichment (6-mer frequency, TF over GST control)	3.76 fold enrichment (6-mer frequency, TF over GST control)	5.35 fold enrichment (6-mer frequency, TF over GST control)	3.35 fold enrichment (6-mer frequency, TF over GST control)	4.56 fold enrichment (6-mer frequency, TF over GST control)	4.02 fold enrichment (6-mer frequency, TF over GST control)	4.04 fold enrichment (6-mer frequency, TF over GST control)
ACGTAT	1.15 fold enrichment (6-mer frequency, TF over GST control)	1.28 fold enrichment (6-mer frequency, TF over GST control)	1.27 fold enrichment (6-mer frequency, TF over GST control)	1.36 fold enrichment (6-mer frequency, TF over GST control)	1.25 fold enrichment (6-mer frequency, TF over GST control)	1.16 fold enrichment (6-mer frequency, TF over GST control)	1.26 fold enrichment (6-mer frequency, TF over GST control)	1.22 fold enrichment (6-mer frequency, TF over GST control)
AAAGTA	1.11 fold enrichment (6-mer frequency, TF over GST control)	1.18 fold enrichment (6-mer frequency, TF over GST control)	1.17 fold enrichment (6-mer frequency, TF over GST control)	1.13 fold enrichment (6-mer frequency, TF over GST control)	1.21 fold enrichment (6-mer frequency, TF over GST control)	1.18 fold enrichment (6-mer frequency, TF over GST control)	1.14 fold enrichment (6-mer frequency, TF over GST control)	1.15 fold enrichment (6-mer frequency, TF over GST control)
TTAAGC	1.21 fold enrichment (6-mer frequency, TF over GST control)	1.22 fold enrichment (6-mer frequency, TF over GST control)	1.13 fold enrichment (6-mer frequency, TF over GST control)	1.04 fold enrichment (6-mer frequency, TF over GST control)	1.13 fold enrichment (6-mer frequency, TF over GST control)	1.14 fold enrichment (6-mer frequency, TF over GST control)	1.22 fold enrichment (6-mer frequency, TF over GST control)	1.06 fold enrichment (6-mer frequency, TF over GST control)
TTTTCA	1.24 fold enrichment (6-mer frequency, TF over GST control)	1.26 fold enrichment (6-mer frequency, TF over GST control)	1.14 fold enrichment (6-mer frequency, TF over GST control)	1.18 fold enrichment (6-mer frequency, TF over GST control)	1.26 fold enrichment (6-mer frequency, TF over GST control)	1.25 fold enrichment (6-mer frequency, TF over GST control)	1.31 fold enrichment (6-mer frequency, TF over GST control)	1.21 fold enrichment (6-mer frequency, TF over GST control)
ACTTCC	7.03 fold enrichment (6-mer frequency, TF over GST control)	7.94 fold enrichment (6-mer frequency, TF over GST control)	8.81 fold enrichment (6-mer frequency, TF over GST control)	8.64 fold enrichment (6-mer frequency, TF over GST control)	7.8 fold enrichment (6-mer frequency, TF over GST control)	12.5 fold enrichment (6-mer frequency, TF over GST control)	9.02 fold enrichment (6-mer frequency, TF over GST control)	10.9 fold enrichment (6-mer frequency, TF over GST control)
TTAAAG	1.25 fold enrichment (6-mer frequency, TF over GST control)	1.2 fold enrichment (6-mer frequency, TF over GST control)	1.19 fold enrichment (6-mer frequency, TF over GST control)	1.12 fold enrichment (6-mer frequency, TF over GST control)	1.21 fold enrichment (6-mer frequency, TF over GST control)	1.13 fold enrichment (6-mer frequency, TF over GST control)	1.21 fold enrichment (6-mer frequency, TF over GST control)	1.19 fold enrichment (6-mer frequency, TF over GST control)
CATCCT	1.49 fold enrichment (6-mer frequency, TF over GST control)	1.69 fold enrichment (6-mer frequency, TF over GST control)	1.61 fold enrichment (6-mer frequency, TF over GST control)	2.33 fold enrichment (6-mer frequency, TF over GST control)	1.5 fold enrichment (6-mer frequency, TF over GST control)	2.13 fold enrichment (6-mer frequency, TF over GST control)	1.86 fold enrichment (6-mer frequency, TF over GST control)	1.65 fold enrichment (6-mer frequency, TF over GST control)
ATGACG	1.39 fold enrichment (6-mer frequency, TF over GST control)	1.34 fold enrichment (6-mer frequency, TF over GST control)	1.26 fold enrichment (6-mer frequency, TF over GST control)	1.45 fold enrichment (6-mer frequency, TF over GST control)	1.16 fold enrichment (6-mer frequency, TF over GST control)	1.44 fold enrichment (6-mer frequency, TF over GST control)	1.2 fold enrichment (6-mer frequency, TF over GST control)	1.28 fold enrichment (6-mer frequency, TF over GST control)
TGGATG	1.46 fold enrichment (6-mer frequency, TF over GST control)	1.53 fold enrichment (6-mer frequency, TF over GST control)	1.4 fold enrichment (6-mer frequency, TF over GST control)	1.53 fold enrichment (6-mer frequency, TF over GST control)	1.68 fold enrichment (6-mer frequency, TF over GST control)	1.45 fold enrichment (6-mer frequency, TF over GST control)	1.57 fold enrichment (6-mer frequency, TF over GST control)	1.44 fold enrichment (6-mer frequency, TF over GST control)
GCTATT	1.37 fold enrichment (6-mer frequency, TF over GST control)	1.34 fold enrichment (6-mer frequency, TF over GST control)	1.25 fold enrichment (6-mer frequency, TF over GST control)	1.2 fold enrichment (6-mer frequency, TF over GST control)	1.34 fold enrichment (6-mer frequency, TF over GST control)	1.33 fold enrichment (6-mer frequency, TF over GST control)	1.25 fold enrichment (6-mer frequency, TF over GST control)	1.35 fold enrichment (6-mer frequency, TF over GST control)
